Assay outcomes from PubChem BioAssay.
SKN-1 inh = inhibitors of C. elegans SKN-1 | C. elegans VP596 Pgst-4::GFP/RFP ratio, acrylamide-induced, 24 h | actives 0.49% (n = 360,000) | inhibition, % at 21.8 µM;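 active means interference check ratio from 0.5 to 1.5 plus GFP to RFP signal ratio inhibition reaching or exceeding a fixed threshold, cut at about 30% in these data, passing the limit was not always enough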
NR3A LBD binder = NR3A (human) ligand-binding domain modulation. Tm shift relative to glycine control, % at 25 µM. actives 2.5% (n = 340,000). NR3A LBD differential scanning fluorimetry, Tm shift; 0% = protein alone, 100% = glycine-bound protein. AID 1259313;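 active means melting temperature shift of at least 10% of the positive control shift, at one fixed dose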
esBAF inh = SWI/SNF esBAF complex inhibition. mouse ES cells, Bmi1-luciferase knock-in reporter, 24 h; 100% = twice the neutral-well signal. reporter increase, % at 12.5 µM. actives 2% (n = 350,000). AID 602393; in the data active means activation above about 40%; inconclusive means no clear call, values can overlap the other calls;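 further: 0% = median of the plate's neutral control wells and 100% = double that signal; a rise in the Bmi1 reporter signal indicates esBAF inhibition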
Vif imaging = HIV Vif inhibition; HEK293T cells, Vif self-association by quenched fluorescence, imaging, 24 h; inhibition, % at 7.49 µM; actives 0.35% (n = 340,000); in the data active means inhibition above about 50%, passing the limit was not always enough; inconclusive means no clear call, values can overlap the other calls; inactive means below about 31%
NadD block = blocks S. aureus nicotinate mononucleotide adenylyltransferase; purified NadD enzyme, colorimetric absorbance read-out; inhibition, % at 20 µM; actives 0.78% (n = 360,000); in the data active means inhibition above about 26%
SMARCA2 activ = increases SMARCA2 function in MMTV reporter cells. actives 1% (n = 370,000). activation, % at 9.1 µM. MG213 cells, MMTV-luciferase reporter, dexamethasone, overnight; in the data active means activation above about 7.8%;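 further: 0% = vehicle wells and 100% = reference activator wells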
Numbers without * were called inactive; ? = inconclusive; / = no result given. Shown are actives, neighbours in structure and some others; about 5.2% of the full set was active somewhere.

SMILES | SKN-1 inh | NR3A LBD binder | esBAF inh | Vif imaging | NadD block | SMARCA2 activ
O=c1[nH][nH]c2c(N=Cc3ccccc3O)ccc(F)c12 | 42* | -11 | -1 | -6 | 22 | /
CCCCC(=O)Nc1ccc(N2CCN(S(C)(=O)=O)CC2)cc1 | -10 | 2 | -8 | 2 | 0 | -1
OC(COCc1ccccc1)CN1CCc2ccccc2C1 (stereo not given) | -2 | -4 | / | 3 | -7 | -1
CSc1nsc(SCC(=O)Nc2ccc3c(c2)OCCO3)n1 | -1 | -1 | 43* | -9 | -12 | 1
CCOc1ccccc1Nc1nc(-c2cccnc2)cs1 | 11 | -1 | 11 | 2 | -3 | -1
O=C(NCCc1ccccc1F)c1cccc2cccnc12 | 6 | -3 | 66* | 7 | -7 | 3
CC(C)(C)c1ccc(-c2cc(-c3ccccc3O)[nH]n2)cc1 | 16 | 19* | -32 | -4 | 0 | -5
C#CCn1c(=NC(=O)c2ccc(Br)s2)sc2cccc(OC)c21 | 13 | -27 | 54* | -6 | 8 | 1
COC(=O)CSc1nc(SC)nc2c1sc1nc(-c3ccco3)c3c(c12)CC(C)(C)OC3 | -2 | 1 | / | -3 | -3 | -4
Cc1cc(C(F)(F)F)c(C#N)c(SCC(=O)Nc2nc3ccccc3s2)n1 | 19 | 12* | -22 | 0 | -7 | -7
CC(C)(C)c1ccc(C(=O)NCCCNC(=O)c2ccco2)cc1 | -1 | 1 | 1 | 3 | -2 | -4
CCCOc1ccc(N2C(=O)CC(N(CCc3ccc(OC)cc3)C(=O)c3cccc(F)c3)C2=O)cc1 (stereo not given) | 35* | -5 | 8 | 12 | -6 | -1
CC(=O)Nc1ccccc1C(=O)C(=O)Nc1ccc(F)c(Cl)c1 | 5 | 2 | 56* | -3 | -3 | 8
O=C(/C=C/c1cccc(F)c1)Nc1ccc(S(=O)(=O)N2CCOCC2)cc1 | 9 | 37* | 0 | 4 | -1 | -4
C[C@@H]1CN([C@H](C)CO)C(=O)Cc2cc(NC(=O)Nc3cccc4ccccc34)ccc2O[C@H]1CN(C)Cc1ccncc1 | / | / | 3 | / | / | /
O=C(/C=C/c1ccc(Br)o1)OCc1nc2ccsc2c(=O)[nH]1 | 20 | -1 | 0 | 7 | 53* | /
C[C@@H]1CCCCO[C@H](CN(C)C(=O)Nc2ccc3c(c2)OCO3)[C@H](C)CN([C@H](C)CO)C(=O)c2cc(NC(=O)Nc3ccc(F)cc3)ccc2O1 | / | / | 9 | / | / | /
COc1ccc(-c2ccc3c(c2)[C@H]2[C@H](CCN2S(=O)(=O)c2ccccc2C)[C@H](CO)N3C)cc1 | / | / | 0 | / | / | /
CC(C)c1c(C(=O)N/N=C2\CCc3ccccc32)nnn1-c1nonc1N | 12 | 10* | 2 | 8 | -3 | -4
COC(=O)c1nnn(-c2nonc2N)c1CN1CCc2ccccc21 | 0 | -11 | -3 | -9 | 1 | 0
COc1ccccc1CNC(=O)C[C@@H]1C[C@H]2c3cc(NC(=O)Nc4ccccc4F)ccc3O[C@H]2[C@@H](CO)O1 | / | / | -6 | / | / | /
O=C1OCCN1C(=O)[C@H]1[C@H](c2ccc([N+](=O)[O-])cc2)C(c2ccc(F)cc2)=NN1c1ccc(Br)cc1 | 12 | 13* | 9 | 0 | 18 | -4
O=C1NC(c2ccc(O)cc2)Nc2ccccc21 (stereo not given) | 12 | -4 | 19 | -4 | -1 | 0
Oc1ccc(/C=N/Nc2cccc3cccnc23)c(O)c1 | 11 | 32* | 79* | / | 7 | 1
Cc1cc2[nH]c3c4ccccc4nc(C)c3c2cc1C | 28 | 10* | -87 | -6 | 15 | -8
SMILES | SKN-1 inh | NR3A LBD binder | esBAF inh | Vif imaging | NadD block | SMARCA2 activ
O=C(C[C@@H]1C=C[C@H](NC(=O)CN2CCOCC2)[C@@H](CO)O1)NC1CCCCC1 | / | / | -4 | / | / | /
O=C(CC(c1ccccc1)c1ccccc1)NCCOCc1ccccc1 | -1 | -1 | -2 | ? | -5 | -2
Cc1ccc2nc(NC(=O)/C=C/c3ccc4c(c3)OCO4)sc2c1 | 4 | 36* | / | -1 | 16 | -1
Cc1ccc(-c2cnc3c(c2)C(=O)N([C@@H](C)CO)C[C@H](C)[C@@H](CN(C)S(C)(=O)=O)O3)cc1 | / | / | -2 | / | / | /
COc1ccc(S(=O)(=O)Nc2ccc3c(c2)C(=O)N([C@@H](C)CO)C[C@@H](C)[C@@H](CN(C)CC2CC2)OCCCC[C@@H](C)O3)cc1 | / | / | 1 | / | / | /
CNC(=S)Nc1ccc(OCc2ccccc2)cc1 | -8 | 6 | 41* | 7 | 3 | -2
